PubChem BioAssay (EPA / NIEHS)
Results filed as inconclusive are left out. Activity calls are given as the source filed them. The calls were made as follows, unless noted: active = hit-call score of the fitted dose curve at least 0.9, where 1 is the maximum; inactive = score below 0.9.

Legend:
[1] = target: Peroxisome proliferator-activated receptor gamma (Homo sapiens) (UniProt P37231); assay: OT_PPARg_PPARgSRC1_0480: Odyssey Thera (OT) 8-hour Protein-Complementation Assay for Peroxisome Proliferator-activated Receptor Gamma / SRC-1 Co-activator (AID 2283387; active = hit-call score of the fitted dose curve at least 0.9, where 1 is the maximum;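 also: nuclear to cytoplasmic split Venus YFP fluorescence ratio reporting PPARg SRC-1 interaction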)
In short: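 Split-YFP (IFP1/IFP2) PPARg/SRC-1 reporter, HEK293T, 37 °C, 5% CO2; 8 h compound; formaldehyde fix + Draq5; high-content imaging, N/C ratio, ≥350 cells/image, positive direction vs DMSO.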

[2] = target: Peroxisome proliferator-activated receptor gamma (Homo sapiens) (UniProt P37231); assay: OT_PPARg_PPARgSRC1_1440: Odyssey Thera (OT) 24-hour Protein-Complementation Assay for Peroxisome Proliferator-activated Receptor Gamma/ SRC-1 Co-activator (AID 2283388; active = hit-call score of the fitted dose curve at least 0.9, where 1 is the maximum;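 also: nuclear to cytoplasmic ratio of reconstituted Venus YFP fluorescence in fixed imaged cells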)
In short: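 Cells carrying the PPARg/SRC-1 fragment-complementation reporter receive compound for 24 hours, are fixed and counterstained with Draq5, then imaged. Increased nuclear relative to cytoplasmic YFP fluorescence above DMSO baseline indicates binding activity.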

[3] = CEETOX_H295R_OHPREG: CeeTox H295R High-throughput Steroidogenesis Assay for OH-Pregnenolone (OHPREG) (AID 2283434); settings: actives raise or lower the signal
In short: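 Readout: HPLC-MS/MS of 17alpha-hydroxypregnenolone in medium after 48 h chemical exposure of H295R cells pretreated with forskolin. Values fitted bidirectionally relative to DMSO; chemicals reducing viability to 20–70% were retested after 10-fold dilution.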

[4] = CEETOX_H295R_OHPROG: CeeTox H295R High-throughput Steroidogenesis Assay for OH-Progesterone (OHPROG) (AID 2283435); settings: actives raise or lower the signal;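 as to AC50: 17alpha-hydroxyprogesterone secreted into medium measured by HPLC-MS/MS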
In short: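 HPLC-MS/MS quantification of 17alpha-hydroxyprogesterone secreted by H295R cells after 48 h chemical exposure, following 48 h 10 uM forskolin prestimulation. Gain or loss of signal fitted relative to DMSO. Viability checked by MTT in the same wells.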

[5] = CEETOX_H295R_ESTRADIOL: CeeTox H295R High-throughput Steroidogenesis Assay for Estradiol (AID 2283440); settings: actives raise or lower the signal;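 also: estradiol secreted into medium quantified by LC-MS/MS after dansyl derivatisation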
In short: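 Readout is estradiol in conditioned medium, quantified by reverse-phase HPLC-MS/MS against a 7-point standard curve. Cells: H295R, forskolin-stimulated, then dosed 48 h in 0.1% DMSO; activity fitted in both directions relative to DMSO.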

[6] = CEETOX_H295R_ESTRONE: CeeTox H295R High-throughput Steroidogenesis Assay for Estrone (AID 2283441); settings: actives raise or lower the signal;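 also: estrone secreted into medium measured by LC-MS/MS after dansyl derivatization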;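 as to AC50: human adrenal H295R cells prestimulated with forskolin for two days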
In short: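 Forskolin-stimulated H295R cells are treated 48 h with chemical, and estrone in the medium is measured by LC-MS/MS. Activity is fitted in both directions relative to DMSO controls, with chemicals diluted until MTT viability reaches at least 70%.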

[7] = read-out: Tumor necrosis factor receptor superfamily member 6 (Homo sapiens) (UniProt P25445); assay: LTEA_HepaRG_FAS: Life Technologies and Expression Analysis (LTEA) Assay for Fas cell surface death receptor (FAS) using HepaRG (AID 2283447); settings: mRNA level, 48 h; actives raise or lower the signal
In short: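 Differentiated human HepaRG cells, pre-cultured 48 h, were exposed in duplicate for 48 h to 8-point half-log concentrations (top 100 uM, 0.5% DMSO) in serum-free induction medium; FAS mRNA measured by qRT-PCR, normalized to ACTB/GAPDH/POLR2A, bidirectional fit versus DMSO.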

[8] = read-out: Fatty acid synthase (Homo sapiens) (UniProt P49327); assay: LTEA_HepaRG_FASN: Life Technologies and Expression Analysis (LTEA) Assay for Fatty Acid Synthase (FASN) using HepaRG (AID 2283448); settings: mRNA level, 48 h; actives raise or lower the signal
In short: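 HepaRG, 48 h exposure, 8-pt half-log series top 100 uM, 0.5% DMSO vehicle, duplicates. Readout: FASN transcript by Fluidigm qRT-PCR; housekeeping-normalized; bidirectional curve fit vs DMSO baseline.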

[9] = read-out: Cyclin D2 (CCND2), CCND2 (gene 894); assay: LTEA_HepaRG_CCND2: Life Technologies and Expression Analysis (LTEA) Assay for Cyclin D2 (CCND2) using HepaRG (AID 2283449); settings: mRNA level, 48 h; actives raise or lower the signal;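 also: CCND2 transcript measured by TaqMan qRT-PCR and normalised to three housekeeping genes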
In short: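 In this HepaRG study, an eight-point concentration series (max 100 uM, 0.5% DMSO) is applied for 48 h. CCND2 mRNA change is derived by qRT-PCR normalised to ACTB, GAPDH and POLR2A.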

[10] = read-out: Cyclin Dependent Kinase Inhibitor 1A (CDKN1A), CDKN1A (gene 1026); assay: LTEA_HepaRG_CDKN1A: Life Technologies and Expression Analysis (LTEA) Assay for Cyclin Dependent Kinase Inhibitor 1A (CDKN1A) using HepaRG (AID 2283450); settings: mRNA level, 48 h; actives raise or lower the signal
In short: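 Gain or loss of CDKN1A transcript is scored by bidirectional fitting against 0.5% DMSO vehicle. Human HepaRG cultures receive chemicals for 48 h across an 8-point series peaking at 100 uM; expression comes from qRT-PCR.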

[11] = read-out: Cyclin D1 (CCND1), CCND1 (gene 595); assay: LTEA_HepaRG_CCND1: Life Technologies and Expression Analysis (LTEA) Assay for Cyclin D1 (CCND1) using HepaRG (AID 2283451); settings: mRNA level, 48 h; actives raise or lower the signal
In short: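 Expression change is measured by qRT-PCR in HepaRG cells after 48 h treatment across eight concentrations topping at 100 uM, with duplicate wells and DMSO (0.5%) serving as baseline for bidirectional fitting.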

[12] = read-out: catalase (CAT), CAT (gene 847); assay: LTEA_HepaRG_CAT: Life Technologies and Expression Analysis (LTEA) Assay for catalase (CAT) using HepaRG (AID 2283452); settings: mRNA level, 48 h; actives raise or lower the signal;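 as to AC50: TaqMan qRT-PCR signal normalized to ACTB GAPDH and POLR2A housekeeping genes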
In short: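 Differentiated HepaRG cells in serum-free induction medium were dosed 48 h in duplicate, eight half-log concentrations from 100 uM in 0.5% DMSO. Transcript measured by TaqMan qRT-PCR, normalised to ACTB/GAPDH/POLR2A, fitted bidirectionally against DMSO.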

[13] = read-out: flavin-containing dimethylaniline monooxygenases 3 (FMO3), FMO3 (gene 2328); assay: LTEA_HepaRG_FMO3: Life Technologies and Expression Analysis (LTEA) Assay for flavin-containing dimethylaniline monooxygenases 3 (FMO3) using HepaRG (AID 2283453); settings: mRNA level, 48 h; actives raise or lower the signal;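 as to AC50: FMO3 transcript by TaqMan qRT-PCR normalized to ACTB GAPDH and POLR2A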
In short: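 Eight-point concentration-response in serum-free HepaRG cultures (top 100 uM, 0.5% DMSO, 48 h). Read-out: FMO3 mRNA level normalized to three endogenous control genes, fitted bidirectionally versus vehicle.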

[14] = read-out: Cytochrome P450 (CYP1A1), CYP1A1 (gene 1543); assay: LTEA_HepaRG_CYP1A1: Life Technologies and Expression Analysis (LTEA) Assay for Cytochrome P450 (CYP1A1) using HepaRG (AID 2283454); settings: mRNA level, 48 h; actives raise or lower the signal
In short: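 Using HepaRG cultures with 0.5% DMSO as vehicle, eight-concentration exposures (max 100 uM) lasted 48 h. Transcript levels were measured by TaqMan qRT-PCR and normalized to ACTB, GAPDH and POLR2A.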

[15] = read-out: CFLAR gene, CFLAR (gene 8837); assay: LTEA_HepaRG_CFLAR: Life Technologies and Expression Analysis (LTEA) Assay for CFLAR gene using HepaRG (AID 2283455); settings: mRNA level, 48 h; actives raise or lower the signal
In short: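 Gain- or loss-of-signal changes in CFLAR transcript were fitted bidirectionally relative to 0.5% DMSO. Cells (HepaRG, duplicate wells) were dosed for 48 h across eight half-log concentrations topping at 100 uM; quantitation by TaqMan qRT-PCR.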

[16] = read-out: Forkhead box O1 (FOXO1), FOXO1 (gene 2308); assay: LTEA_HepaRG_FOXO1: Life Technologies and Expression Analysis (LTEA) Assay for Forkhead box O1 (FOXO1) using HepaRG (AID 2283456); settings: mRNA level, 48 h; actives raise or lower the signal
In short: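 Using one lot of HepaRG hepatic cells kept in 0.5% DMSO, the team applied test chemicals in duplicate, half-log dilutions from 100 uM, for 48 h. Expression, normalised to ACTB/GAPDH/POLR2A, was compared with vehicle in either direction.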

[17] = CEETOX_H295R_11DCORT: CeeTox H295R High-throughput Steroidogenesis Assay for 11-Deoxycortisol (11DCORT) (AID 2283432); settings: actives raise or lower the signal;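 as to AC50: 11-deoxycortisol secreted into the medium measured by LC-MS/MS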
In short: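 Steroidogenesis in human H295R cells: 48 h chemical exposure after forskolin priming, 11-deoxycortisol measured by LC-MS/MS.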

[18] = CEETOX_H295R_CORTISOL: CeeTox H295R High-throughput Steroidogenesis Assay for Cortisol (AID 2283438); settings: actives raise or lower the signal;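 also: cortisol secreted into medium quantified by LC-MS/MS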
In short: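 Read-out: cortisol in culture medium by reverse-phase C18 HPLC with ESI-positive tandem MS, after MTBE liquid-liquid extraction. Cells: human adrenal H295R, forskolin-primed (10 uM, 48 h) before 48 h chemical exposure in 0.1% DMSO.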

[19] = CEETOX_H295R_DOC: CeeTox H295R High-throughput Steroidogenesis Assay for DOC (AID 2283439); settings: actives raise or lower the signal
In short: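 Human adrenocortical H295R cells, passages up to 10, received 10 uM forskolin for 48 h before chemical addition. After another 48 h exposure in 0.1% DMSO, secreted DOC was measured by LC-MS/MS, with gain or loss fitted against DMSO controls.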

[20] = CEETOX_H295R_ANDR: CeeTox H295R High-throughput Steroidogenesis Assay for Androstenedione (ANDR) (AID 2283436); settings: actives raise or lower the signal;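 also: human H295R adrenal cells exposed for 48 h with androstenedione measured in medium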
In short: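 Steroidogenesis in H295R adrenal cells after 48 h dosing; androstenedione quantified by LC-MS/MS, with DMSO as negative control and baseline for bidirectional curve fitting.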

Measured: AC50

Sequence of Peroxisome proliferator-activated receptor gamma (Homo sapiens) (P37231 whole entry, looked up, the tested form may be a part): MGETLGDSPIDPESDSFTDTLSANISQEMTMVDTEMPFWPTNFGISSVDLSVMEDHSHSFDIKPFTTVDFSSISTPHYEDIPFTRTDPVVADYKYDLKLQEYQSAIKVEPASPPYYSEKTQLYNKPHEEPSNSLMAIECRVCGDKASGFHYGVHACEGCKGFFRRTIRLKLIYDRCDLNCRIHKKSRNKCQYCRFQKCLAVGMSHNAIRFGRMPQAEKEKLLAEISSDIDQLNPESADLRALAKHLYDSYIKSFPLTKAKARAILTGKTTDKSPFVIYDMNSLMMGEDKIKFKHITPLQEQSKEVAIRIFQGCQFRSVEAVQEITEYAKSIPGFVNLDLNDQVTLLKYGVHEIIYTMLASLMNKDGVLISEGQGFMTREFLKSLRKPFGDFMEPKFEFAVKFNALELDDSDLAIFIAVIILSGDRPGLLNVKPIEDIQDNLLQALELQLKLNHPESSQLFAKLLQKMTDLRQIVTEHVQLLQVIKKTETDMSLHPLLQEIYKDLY
Sequence of Fatty acid synthase (Homo sapiens) (P49327 whole entry, looked up): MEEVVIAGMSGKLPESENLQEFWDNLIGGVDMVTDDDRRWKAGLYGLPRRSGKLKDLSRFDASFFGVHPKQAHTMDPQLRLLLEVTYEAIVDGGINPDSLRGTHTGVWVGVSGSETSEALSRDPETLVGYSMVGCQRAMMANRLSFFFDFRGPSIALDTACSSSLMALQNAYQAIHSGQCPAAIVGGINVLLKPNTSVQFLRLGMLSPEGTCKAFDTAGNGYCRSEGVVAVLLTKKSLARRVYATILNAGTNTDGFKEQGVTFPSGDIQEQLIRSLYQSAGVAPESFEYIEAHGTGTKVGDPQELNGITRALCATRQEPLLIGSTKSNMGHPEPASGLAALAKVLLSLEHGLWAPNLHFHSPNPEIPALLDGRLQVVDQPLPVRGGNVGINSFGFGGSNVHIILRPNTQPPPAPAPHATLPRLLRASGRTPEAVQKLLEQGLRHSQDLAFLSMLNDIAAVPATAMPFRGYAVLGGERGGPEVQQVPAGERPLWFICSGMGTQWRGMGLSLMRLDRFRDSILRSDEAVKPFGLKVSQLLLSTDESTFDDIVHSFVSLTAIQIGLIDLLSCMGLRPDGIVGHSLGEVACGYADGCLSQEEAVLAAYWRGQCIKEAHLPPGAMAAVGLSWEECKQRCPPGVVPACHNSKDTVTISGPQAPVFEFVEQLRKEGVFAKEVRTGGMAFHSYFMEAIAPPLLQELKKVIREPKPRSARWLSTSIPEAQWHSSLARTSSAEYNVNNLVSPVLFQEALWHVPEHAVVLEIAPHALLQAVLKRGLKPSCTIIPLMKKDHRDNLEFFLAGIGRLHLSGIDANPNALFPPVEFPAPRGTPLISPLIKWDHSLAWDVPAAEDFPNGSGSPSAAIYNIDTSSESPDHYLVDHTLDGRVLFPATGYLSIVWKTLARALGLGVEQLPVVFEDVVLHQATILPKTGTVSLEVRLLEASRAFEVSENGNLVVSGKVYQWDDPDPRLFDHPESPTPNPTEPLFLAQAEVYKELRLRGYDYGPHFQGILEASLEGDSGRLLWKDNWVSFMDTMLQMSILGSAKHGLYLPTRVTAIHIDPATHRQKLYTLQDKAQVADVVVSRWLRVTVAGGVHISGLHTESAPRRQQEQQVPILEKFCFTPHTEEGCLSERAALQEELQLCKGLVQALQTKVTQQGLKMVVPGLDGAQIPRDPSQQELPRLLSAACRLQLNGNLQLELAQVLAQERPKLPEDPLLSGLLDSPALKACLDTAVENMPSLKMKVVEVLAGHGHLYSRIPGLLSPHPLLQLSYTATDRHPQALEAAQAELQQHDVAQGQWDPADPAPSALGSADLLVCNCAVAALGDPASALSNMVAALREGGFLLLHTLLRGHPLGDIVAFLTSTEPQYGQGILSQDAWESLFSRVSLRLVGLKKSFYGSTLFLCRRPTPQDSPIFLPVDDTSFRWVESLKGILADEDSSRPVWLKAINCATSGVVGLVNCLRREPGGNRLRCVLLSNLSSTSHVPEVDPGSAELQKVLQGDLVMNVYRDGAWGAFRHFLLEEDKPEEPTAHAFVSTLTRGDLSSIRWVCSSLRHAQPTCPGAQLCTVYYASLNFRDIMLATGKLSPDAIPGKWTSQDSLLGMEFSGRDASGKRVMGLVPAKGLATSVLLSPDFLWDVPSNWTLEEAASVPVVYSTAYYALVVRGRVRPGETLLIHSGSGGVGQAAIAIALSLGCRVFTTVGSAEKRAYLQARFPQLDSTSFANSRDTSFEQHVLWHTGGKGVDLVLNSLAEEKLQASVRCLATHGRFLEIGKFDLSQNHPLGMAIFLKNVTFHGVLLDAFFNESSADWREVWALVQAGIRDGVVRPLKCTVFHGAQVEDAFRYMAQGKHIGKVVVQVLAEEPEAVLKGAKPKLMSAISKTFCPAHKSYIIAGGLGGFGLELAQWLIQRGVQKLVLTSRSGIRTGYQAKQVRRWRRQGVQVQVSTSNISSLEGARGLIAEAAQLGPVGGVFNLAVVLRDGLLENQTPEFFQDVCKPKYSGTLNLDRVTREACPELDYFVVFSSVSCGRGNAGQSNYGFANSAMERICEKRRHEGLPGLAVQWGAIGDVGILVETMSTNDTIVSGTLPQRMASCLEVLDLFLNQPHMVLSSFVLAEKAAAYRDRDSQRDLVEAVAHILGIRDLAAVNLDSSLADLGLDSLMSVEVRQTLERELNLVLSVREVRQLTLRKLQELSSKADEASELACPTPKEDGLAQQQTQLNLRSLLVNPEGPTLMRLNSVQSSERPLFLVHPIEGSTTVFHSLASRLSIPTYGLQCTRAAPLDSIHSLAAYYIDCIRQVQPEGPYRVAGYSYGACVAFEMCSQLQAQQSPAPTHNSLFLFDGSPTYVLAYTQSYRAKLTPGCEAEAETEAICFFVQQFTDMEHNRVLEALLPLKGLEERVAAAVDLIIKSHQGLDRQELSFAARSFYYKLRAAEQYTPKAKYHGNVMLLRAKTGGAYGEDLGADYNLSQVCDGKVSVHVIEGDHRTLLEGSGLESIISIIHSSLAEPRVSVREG

CCCSP(=S)(OCC)Oc1ccc(SC)cc1 (configuration not stated)
inactive: [1] | [2] | [5] | [6]
active: [3] 14 µM | [4] 1.41 µM

O=C(N[C@H]1CN2CCC1CC2)c1ccc2c(c1)OCCO2
not listed: [3] | [4] | [5] | [6] | [17] | [18] | [19] | [20]
inactive: all other assays above

Clc1cccc(Cl)c1Cl
active: [14] 50 µM
not listed: [3] | [4] | [5] | [6] | [17] | [18] | [19] | [20]
inactive: all other assays above

Oc1c(Br)cc(Br)cc1Br
inactive: [1] | [2] | [5] | [6]
active: [4] 36 µM

CC(C)=CC1C(C(=O)OCc2cccc(Oc3ccccc3)c2)C1(C)C (configuration not stated)
active: [17] 29.3 µM | [3] 25.7 µM | [4] 26.9 µM
inactive: [18] | [19] | [5] | [6]

O=C(O)C1(c2ccc3c(c2)OC[C@H](Cc2ccc(-c4ccccc4)cc2)[C@H]3O)CCCC1
active: [8] 50 µM | [10] 80.2 µM | [12] 82 µM | [13] 81.8 µM | [14] 23.3 µM | [16] 50 µM
inactive: [1] | [2] | [7] | [9] | [11] | [15]

Cc1cc(Cl)ccc1O
active: [4] 28.3 µM
inactive: [1] | [2] | [17] | [3] | [18] | [19]

CC(C)(COCC1CO1)COCC1CO1 (configuration not stated)
inactive: [17] | [3] | [4] | [18] | [19] | [5] | [6]

OC(Cc1ccccc1Cl)(Cn1[nH]cnc1=S)C1(Cl)CC1 (configuration not stated)
inactive: [17] | [3] | [4] | [20] | [18] | [19]

OC(Cc1ccccc1Cl)(Cn1cncn1)C1(Cl)CC1 (configuration not stated)
active: [17] 11.8 µM | [3] 1.37 µM | [18] 6.05 µM | [5] 3.86 µM | [6] 7.74 µM
inactive: [4] | [19]

Oc1c(Cl)cc(Cl)cc1Cl
inactive: [3] | [7] | [8] | [9] | [10] | [11] | [12] | [13] | [15] | [16]
active: [4] 66.5 µM
